Data on five compounds can be found in PubChem BioAssay AID624117 (National Center for Advancing Translational Sciences (NCATS), 2012).

Molecules are shown by their SMILES. Records with an inconclusive call do not appear. Active and inactive are the calls of the source. The call rests on the fitted dose curve; in most records, active means well fitted curve in the direction sought with a large enough effect; inconclusive means small, poorly fitted or top-dose-only effect, or another doubt; inactive means no such curve, though single readings can be large or run the other way.

A short description of this assay: qHTS Assay for Rab9 Promoter Activators: Hit Validation Using Renilla Luciferase Read-Out. Particulars: Huh7 NPC1 promoter Renilla luciferase reporter, 24 h; series mostly up to 76.9 µM. From the text: Niemann Pick Type C (NPC) is a rare neurodegenerative lipidosis that is characterized by lipid storage in the endosomal/lysosomal system. Treatment modalities for this devastating disease are currently non-existent due to the severe obstacles associated with accessing the central nervous system with proteins or genes. The majority of mutations causing NPC disease are missense mutations that are distributed throughout the length of the NPC1 protein, with the most prevalent being the I1061T allele. Although NPC1 mutant proteins may be functional, they are typically trapped in the ER due to misfolding. […] We have developed and optimized a cell based renilla luciferase reporter assay in 1536 well format for the identification of up-regulators of the mutant NPC1 promoter. This assay presents data on the validation of hits from the primary screen, which used a firefly luciferase read-out. NIH Chemical Genomics Center [NCGC] NIH Molecular Libraries Probe Production centers Network [MLPCN] MLPCN Grant: MH089375 Assay Submitter (PI): Yiannis A. Ioannou
Huh7 cells stably expressing NPC promoter-luciferase will be seeded at 1,500 cells/well in 5 uL in 1,536-well white opaque plates with 23 nL/well of compound in DMSO solution. The assay plates will be incubated at 37 deg C for 24 hours, after which 3 uL/well BriteLite plus luciferase detection reagent mixture (Perkin Elmer) will be added. Luminescence signal will be measured in a ViewLux plate reader (Perkin Elmer) after a 10 minute incubation at the room temperature.
On the technique in general: In qHTS, concentration-response curves come from the screen itself.
Turning to `CCC(=NCc1cccnc1)c1c(O)n(-c2ccccc2)c(=O)[nH]c1=O`, the outcome was inactive. With `COc1cccc(CCNCc2ccc(SC)cc2)c1`, the outcome was inactive. In the case of `O=C1c2ccccc2C(=O)N1Cc1nc2ccccc2c(=O)n1-c1cccnc1`, the result was inactive.

Take `CN1CCc2cc3c(c4c2C1Cc1ccccc1-4)OCO3` (stereo not given): the result was inactive.

Take `Cc1cccn2c(NCC3CCCO3)c(C(C)C)nc12` (stereo not given): the outcome was inactive.
